± gives the standard deviation of the averaged measurements.
Tested on: Caenorhabditis elegans N2 infected with Nematocida parisii ERTm1
Assay: progeny production relative to DMSO uninfected control; higher = more progeny despite microsporidia infection (inhibition of infection with low host toxicity)
Conditions: infection time 6 days
In short: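 Compound was pinned to 100 μM or 40 μM in 1% DMSO into 96-well plates containing K-medium, E. coli OP50, 15,000 N. parisii spores/μL and 100 synchronised wild-type C. elegans L1 larvae per well. Following 6 days of shaking at 21°C, worms were Rose Bengal-stained, scanned and counted with WorMachine, in three runs per compound and dose. Progeny production appears as a replicate-averaged percentage of spore-free vehicle wells.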

CC(=O)N1c2ccccc2NC2=C(C(=O)CC(C)(C)C2)C1c1ccc(OCc2ccccc2)cc1 (stereo unspecified)
progeny production (40 µM): 4.92 ± 0.34% | progeny production (100 µM): 9.82 ± 5.5%

CC#C[C@]1(O)CC[C@H]2[C@@H]3CCC4=CC(=O)CCC4=C3[C@@H](c3ccc(N(C)C)cc3)C[C@@]21C
progeny production (40 µM): 4.64 ± 1.1% | progeny production (100 µM): 14.9 ± 4.7%

c1cnc(NCc2ccc(CNc3ncccn3)cc2)nc1
progeny production (40 µM): 3.1 ± 0.72% | progeny production (100 µM): 9.59 ± 5.8%

Clc1cccc(-c2nnc(-c3ccccc3)o2)c1
progeny production (40 µM): 1.33 ± 1.1% | progeny production (100 µM): 4.24 ± 2.4%

OC1O[C@H](CSc2ccc(F)cc2)[C@@H](O)[C@H]1O (stereo partly specified)
progeny production (40 µM): 5.22 ± 0.52% | progeny production (100 µM): 9.44 ± 6.8%

c1ccc(-c2nnc3c4ccccc4c(N4CCNCC4)nn23)cc1
progeny production (40 µM): 2.73 ± 0.97% | progeny production (100 µM): 15.6 ± 12%

CC[C@@H]1C(=O)OC[C@@H]1Cc1cncn1C
progeny production (40 µM): 4.59 ± 1.7% | progeny production (100 µM): 11.8 ± 11%

CCCCc1ccc(-c2nc(C)c(C(=O)OC)s2)cc1
progeny production (40 µM): 4.25 ± 0.74% | progeny production (100 µM): 12.2 ± 3.7%

C[C@H]1[C@@H](c2cccc(C(F)(F)F)c2)OC(=O)N1C(=O)NCc1cncc2ccccc12
progeny production (40 µM): 2.28 ± 1.4% | progeny production (100 µM): 7.48 ± 6.2%

C/C(=N\NC(=O)C1CC1c1ccccc1)c1ccc(NC(=O)c2ccco2)cc1 (stereo unspecified)
progeny production (40 µM): 2.3 ± 0.95% | progeny production (100 µM): 6.87 ± 1.1%

Cc1cccc(CC(=O)N[C@H]2CCOC2=O)c1
progeny production (40 µM): 3.04 ± 0.7% | progeny production (100 µM): 6.81 ± 3.6%

Cc1c(OCC(F)(F)F)ccnc1C[S+]([O-])c1nc2ccccc2[nH]1 (stereo unspecified)
progeny production (40 µM): 6.74 ± 4.3% | progeny production (100 µM): 11 ± 6.1%

CC(C)Cn1c(=O)n(C)c(=O)c2c(-c3cncn3C)n(Cc3cccc4ccccc34)nc21
progeny production (40 µM): 4.44 ± 2.9% | progeny production (100 µM): 6.12 ± 1.8%

CCCCCc1ccc(C(=O)NCCn2cc(CCCCCc3c[nH]c(N)n3)nn2)cc1
progeny production (40 µM): 8.32 ± 7.4% | progeny production (100 µM): 2.61 ± 1.4%

N[C@H](CCC(=O)N[C@@H](Cc1c[nH]c2ccccc12)C(=O)O)C(=O)O
progeny production (40 µM): 6.53 ± 2.2% | progeny production (100 µM): 14.8 ± 3.7%

CC(C)c1cc2c(cc1S(=O)(=O)O)[C@@]1(C)CCC[C@@](C)(C(=O)O)[C@@H]1CC2
progeny production (40 µM): 8.72 ± 4.5% | progeny production (100 µM): 4.55 ± 3%

CCc1cc(Nc2cc(=O)n(CCN3CCN(C(=O)c4ccccc4)CC3)c(=O)[nH]2)ccc1C
progeny production (40 µM): 5.16 ± 2.4% | progeny production (100 µM): 21 ± 12%

Cn1c2ccccc2c(=O)c2c(O)cccc21
progeny production (40 µM): 3.85 ± 0.59% | progeny production (100 µM): 13.6 ± 7.8%

CC(C)(C)OC(=O)NCc1ccc(C(=O)N[C@H]2CCOC2=O)cc1
progeny production (40 µM): 5.57 ± 4.2% | progeny production (100 µM): 24.3 ± 18%

CCNC(=O)Nc1cc(-c2ccccc2)c(-c2cncc(C(=O)O)c2)cn1
progeny production (40 µM): 3.89 ± 0.4% | progeny production (100 µM): 28.1 ± 28%

C[C@H](c1cccc2ccccc12)N(C)Cc1ccccc1
progeny production (40 µM): 3.94 ± 1.7% | progeny production (100 µM): 12.4 ± 7.8%

CN(C)CCCNC(=O)c1ccc(-c2cc(O)c3ncccc3c2)cc1
progeny production (40 µM): 5.74 ± 3.9% | progeny production (100 µM): 10.5 ± 6.4%

CC(C)CCN1C(=O)C(C2=NS(=O)(=O)c3cc(NS(C)(=O)=O)ccc3N2)=C(O)[C@@H]2[C@H]3CC[C@H](C3)[C@@H]21
progeny production (40 µM): 3.42 ± 3.9% | progeny production (100 µM): 9.92 ± 5.3%

OB1OCc2c1ccc(Cl)c2F
progeny production (40 µM): 4.06 ± 1% | progeny production (100 µM): 18.5 ± 12%

O=C1c2cccc3cccc(c23)C(=O)N1CC1CO1 (stereo unspecified)
progeny production (40 µM): 7.39 ± 4.7% | progeny production (100 µM): 44.9 ± 30%

CC[C@@]1(O)C(=O)OCc2c1cc1n(c2=O)Cc2cc3c(CN(C)C)c(O)ccc3nc2-1
progeny production (40 µM): 7.48 ± 1.6% | progeny production (100 µM): 10 ± 2.5%

OCCCCn1cnc2c(O)nc(NCc3ccc(Cl)c(Cl)c3)nc21
progeny production (40 µM): 4.76 ± 1.4% | progeny production (100 µM): 10.6 ± 7.9%

Nc1cccc(-c2nc(N)nc(NC3Cc4ccccc4C3)n2)c1
progeny production (40 µM): 8.19 ± 3.8% | progeny production (100 µM): 20.6 ± 10%

O=C(Nc1ccc(Cl)c(C(F)(F)F)c1)C(CCCl)C(=O)Nc1ccc(Cl)c(C(F)(F)F)c1
progeny production (40 µM): 7.13 ± 2.7% | progeny production (100 µM): 8.04 ± 5.6%

Fc1ccc2c(/C=C/c3nnn[nH]3)c[nH]c2c1
progeny production (40 µM): 3.91 ± 4% | progeny production (100 µM): 12.2 ± 9.8%

CC(C)n1cnc2c(NCc3ccccc3)nc(NCc3ccccc3)nc21
progeny production (40 µM): 7.59 ± 5.2% | progeny production (100 µM): 12.1 ± 7.2%

Clc1ccc(Cn2c(CN3CCCC3)nc3ccccc32)cc1
progeny production (40 µM): 3.41 ± 1.9% | progeny production (100 µM): 6.88 ± 1.8%

Nc1nc(C(F)(F)F)cc2c1[nH]c(=O)n2Cc1ccccc1
progeny production (40 µM): 2.69 ± 0.61% | progeny production (100 µM): 17.2 ± 1.5%

C=C[C@]1(C)C[C@@H](OC(=O)CS[C@@H]2C[C@H]3CC[C@@H](C2)N3C)[C@]2(C)[C@H](C)CC[C@]3(CCC(=O)[C@H]32)[C@@H](C)[C@@H]1O
progeny production (40 µM): 11.3 ± 8.7% | progeny production (100 µM): 15.1 ± 6.1%

CC1=C(/C=C/C(C)=C/C=C/C(C)=C/C(=O)Nc2ccc(O)cc2)C(C)(C)CCC1
progeny production (40 µM): 3.02 ± 2.2% | progeny production (100 µM): 11.6 ± 9.7%

COC1CC2CCC(C)C(O)(O2)C(=O)C(=O)N2CCCCC2C(=O)OC(C(C)CC2CCC(OCCO)C(OC)C2)CC(=O)C(C)/C=C(\C)C(O)C(OC)C(=O)C(C)CC(C)/C=C/C=C/C=C/1C (stereo unspecified)
progeny production (40 µM): 5.45 ± 2.7% | progeny production (100 µM): 9.56 ± 2.5%

COc1ccc(C2CNC(=O)C2)cc1OC1CCCC1 (stereo unspecified)
progeny production (40 µM): 4.65 ± 2.2% | progeny production (100 µM): 11.2 ± 9.9%

O=C(O)[C@H]1C2CCC(CC2)[C@@H]1Nc1nc(-c2c[nH]c3ncc(F)cc23)ncc1F
progeny production (40 µM): 8.03 ± 4.7% | progeny production (100 µM): 14.2 ± 12%
